D1 antag = human D1 dopamine receptor antagonism; HEK293 TREx D1 cells, calcium flux, dopamine EC80; stronger effect = lower value; activity change, negative = inhibition, % at 10 µM; 3.2% of 360,000 active; AID 504652; P21728; in the data active = activity change below about -30%
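Compound effects on dopamine-evoked calcium signalling were measured in tetracycline-induced HEK293 Trex D1 cells. Dopamine at EC80 followed a 180 s compound pre-read, and fluorescence was tracked kinetically for 180 s more.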
TRHR PAM = allosterically enhances the human TRH receptor; P34981; TRHR cells, fluo-8 calcium fluorescence, EC20 TRH enhancement; enhancement, % at 2 µM; 0.66% of 360,000 active; in the data active = enhancement above about 30%
Target sequence (P34981 whole entry, looked up): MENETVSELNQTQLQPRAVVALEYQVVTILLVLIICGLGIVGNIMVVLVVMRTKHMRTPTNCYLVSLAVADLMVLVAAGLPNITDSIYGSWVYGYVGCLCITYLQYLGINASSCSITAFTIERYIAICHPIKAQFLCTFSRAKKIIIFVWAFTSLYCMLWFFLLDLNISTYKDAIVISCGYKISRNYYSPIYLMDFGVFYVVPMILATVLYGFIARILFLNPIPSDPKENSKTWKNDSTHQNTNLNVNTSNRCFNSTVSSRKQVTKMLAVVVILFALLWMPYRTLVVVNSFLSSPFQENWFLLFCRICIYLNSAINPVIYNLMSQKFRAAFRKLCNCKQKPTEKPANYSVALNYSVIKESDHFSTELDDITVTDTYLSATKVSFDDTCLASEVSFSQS
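Enhancer read-out: after compound pinning and an initial kinetic agonist-mode read, an EC20 of TRH (10 nM final) was injected and fluo-8 calcium signal (Ex 480/Em 530) followed at 1 s/cycle for 100 cycles in TRHR-expressing cells.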
TRHR agonist = activates the human TRH receptor; P34981; TRHR cells, calcium flux fluo-8, FDSS agonist mode; activation, % at 2 µM; 0.18% of 360,000 active; AID 493084
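TRHR-expressing cells loaded with fluo-8 calcium dye; 23 nL library compound pin-transferred, kinetic FDSS fluorescence (Ex 480/Em 530) recorded about 180 s for agonist-induced calcium release, before a 10 nM TRH EC20 addition for potentiator mode.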
D1 agonist = agonists of human D1 dopamine receptor | 1% of 360,000 active | HEK293 T-REx D1 cells, calcium flux, agonist mode | activation, % at 2 µM
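Agonism was scored from calcium flux recorded over 180 s (1 read/s) after pintool compound addition, following a 10-cycle baseline. Cells were inducible force-coupled HEK293 TREx D1, plated overnight at 30 C and loaded with no-wash calcium dye.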
D1 PAM = human D1 dopamine receptor positive modulation. potentiation, % at 10 µM. AID 504651. P21728. HEK293 TREx D1 cells, calcium flux, dopamine EC20 potentiation. 0.036% of 360,000 active; in the data active = potentiation above about 30%
Of the large screens only hits and unclear results are named; the others gave an inactive call; ! = not confirmed by another sample. The list is not random: actives were taken first. Their share in the collection is about 4.6%. Rule as the data show it, unless noted: active = activation above about 30%; inactive = the rest.

Cc1ccc(Cn2ccc(=O)c(OCc3c(Cl)cccc3Cl)c2C)cc1	TRHR PAM 39
COC(=O)Cn1ccc2cc(S(=O)(=O)N3CCCCCC3)ccc21	none
O=C(Nc1ccc(Cl)cn1)c1cccc(S(=O)(=O)N2CCCCC2)c1	D1 agonist 31 (no result: D1 PAM)
O=C(COC(=O)c1ccc(S(=O)(=O)NCc2ccco2)cc1)NCc1ccc(F)cc1	D1 antag -41
O=S(=O)(c1ccc2nc(Cl)c(Cl)nc2c1)N1CCN(S(=O)(=O)c2c(F)cccc2F)CC1	none
CC1CC(C)CN(c2oc(-c3ccco3)nc2C#N)C1 (centres undefined)	D1 antag -46
Cc1nn(-c2ccccc2)c2c1cc1c(=O)n(C)c(=O)nc-1n2-c1cccc(Cl)c1	none
CC1(C)CC(=O)C(C(c2ccco2)C2C(=O)CC(C)(C)CC2=O)C(=O)C1	TRHR PAM 38.6
Cn1cc(Cl)c(C(=O)Nc2cnn(Cc3ccc(F)cc3)c2)n1	D1 antag -42
CCc1ccccc1Nc1nc(N)nc(CSCC(=O)Nc2ccc(C)c(C)c2)n1	none
CC1(C)CC(=O)C2=C(C1)NC(=O)CC2c1ccccc1F (centres undefined)	D1 antag -30.6
Cc1nc(N)nc(N)c1/C=C/C(C)(C)c1ccc(Cl)cc1	D1 agonist 38
Cc1ccccc1NC(=O)CSc1nccn1C	none
Cc1ccc(NC(=O)/C=C\C(=O)NCC(=O)O)cc1C	D1 antag -37
CCOC(=O)c1cccc(NS(=O)(=O)c2cc3[nH]c(=O)c(=O)[nH]c3cc2C)c1	TRHR PAM 46
COc1cccc(CNC(=O)Cn2c(=O)n3nc(-c4cccc(F)c4)nc3c3ccccc32)c1	none (no result: D1 antag)
Cc1c(Cl)cccc1NC(=O)COCc1cc(-c2ccc3c(c2)OCO3)on1	none
O=C(C1CCN(S(=O)(=O)c2ccc(Br)s2)CC1)N1CCN(c2cccc(C(F)(F)F)c2)CC1	none
Cc1ccccc1CSc1cn(CC(=O)N2CCCCCC2)c2ccccc12	none
CC(=O)Nc1cccc(NC(=O)CCn2c(=O)sc3ccccc32)c1	D1 antag -90
COc1ccccc1S(=O)(=O)Cc1ccc(C(=O)NCCCN2CCN(c3ccc(F)cc3)CC2)o1	D1 antag -62
COc1ccc(N2CCN(C(=O)Cn3cnc4nc5c(cc4c3=O)CCCC5)CC2)cc1	D1 antag -31
CCOC(=O)C(CC)n1cnc2c(cnn2-c2ccc(Cl)cc2)c1=O (centres undefined)	D1 antag -32.4
CCOC(=O)N1CCN(C(=O)c2ccc(N3CCCC3=O)cc2)CC1	none
C=CCc1cc(OC)ccc1OCCOCCN1CCc2ccccc2C1	D1 antag -42.7
COc1cc(S(=O)(=O)N(Cc2ccccn2)Cc2ccccc2Cl)ccc1-n1cnnn1	none
COc1ccc(C(=O)COC(=O)CCN2C(=O)C3C4CC(C(Br)C4Br)C3C2=O)cc1 (centres undefined)	none
CCN(CC)CCNC(=O)c1ccc(NC(=O)c2cn(-c3ccccc3)nc2-c2cccs2)cc1	D1 antag -81
O/C(=C\c1ccc2ccccc2n1)c1ccc(O)cc1O	D1 agonist 71
Cc1ccc2c(=O)c(C(=O)c3ccc(F)cc3)cn(CC(=O)NCCc3ccccc3)c2n1	none
Cc1cccc(-c2cc(=O)c(C(=O)O)cn2-c2ccc(F)cc2F)c1	D1 antag -40
Fc1ccc(CNC(=S)Nc2cccc(C(F)(F)F)c2)cc1	none
COc1ccccc1CNS(=O)(=O)c1ccc2c(c1)CC(C)N2C(C)=O (centres undefined)	none
Cc1cc(C)cc(NC(=O)C2CCN(c3nc4ccccc4nc3C(F)(F)F)CC2)c1	none
Cc1ccc(CNC(=O)CC2Oc3ccccc3NC2=O)cc1 (centres undefined)	none
CCN(CC)S(=O)(=O)c1cc(C(=O)N(C)CC(=O)Nc2ccc(Cl)cc2)ccc1Cl	D1 antag -33
Cc1ccc(NC(=O)CSc2[nH]c(=O)ncc2C)cc1	none
CC(C)(C)OC(=O)N(c1cccc2cccnc12)S(=O)(=O)c1ccccc1Br	none
CCOC(=O)c1[nH]c(C)c(CCC(=O)Nc2cccc(SC)c2)c1C	none
CCCc1c(O)c2ccccc2[nH]c1=O	none
CC(=O)c1ccc(N2CCN(C(=O)c3cc4c(s3)-c3ccccc3OC4)CC2)cc1	D1 antag -64
CCNC(=S)Nc1ccc(Cl)c(C(F)(F)F)c1	D1 antag -32
O=C(NCCCCCCNC(=O)c1ccccc1O)c1ccccc1O	D1 antag -42
O=C(Nc1nc(-c2ccccc2)cs1)c1cccc(S(=O)(=O)N2CCN(Cc3ccccc3)CC2)c1	TRHR PAM 37
Cc1nn(S(=O)(=O)c2ccc(C(C)C)cc2)c(C)c1S(=O)(=O)N1CCCCCC1	none
COc1ccc(Nc2nc(N)nc(CN(C)C3CCCCC3)n2)cc1	D1 antag -34
CCc1cccc(C)c1NC(=O)CCCn1nc(C)c2sc3ccccc3c2c1=O	D1 antag -39
CCOc1cccc(C(=O)NC(=S)Nc2ccc(N3CCN(CC)CC3)cc2)c1	D1 antag -44.4
CCc1ccccc1-n1nnnc1SCC(=O)Nc1ccc(N2CCN(C)CC2)cc1	D1 antag -60
CC(=O)Nc1ccc(NC(=O)c2ccc3c(c2)N(Cc2cccc(Cl)c2)C(=O)c2ccccc2S3(=O)=O)cc1	none
Cc1cccc(C)c1NC(=O)Cn1c(=O)cc(C)c2c(C)nn(-c3cccc(Cl)c3C)c21	none
CC(C)(C)CNC(=O)c1ccc2c(c1)S(=O)(=O)c1cc(Cl)ccc1C2=O	D1 antag -33
CCC1(c2ccc(F)cc2)NC(=O)N(CC(=O)c2cc(C)n(C3CC3)c2C)C1=O (centres undefined)	D1 agonist 41.3
Cc1nc2cccnc2n1C1CCN(S(C)(=O)=O)CC1	none
COc1ccc(OCc2nc3ccc(S(=O)(=O)Nc4ccccc4Cl)cc3[nH]2)cc1	D1 antag -57.2
O=S(=O)(NCc1csc(-c2ccccc2)n1)c1ccccc1	none
O=C(NCCC1=CCCCC1)c1ccc(Br)o1	none
Cc1ccc(Cl)cc1Nc1nc2ccccc2n2c(C)nnc12	none
CCCCNC(=O)c1onc(CSc2ccc(C)c(C)c2)c1C(=O)O	D1 antag -32.1
O=C(Nc1ccc(Oc2ccc(C(F)(F)F)cn2)c(Cl)c1)C1CC1	D1 antag -32.1
